In PubChem BioAssay AID463173 (ICCB-Longwood Screening Facility, Harvard Medical School, 2010) one finds survival data, which are given here for 63 molecules.

The campaign covered roughly 52,000 compounds. About 1,700 (3.3%) were called active. This is one part of a sample in which actives are shown more often than they occur. Rule as the data show it: active = survival mostly below about 52% (no sharp cut-off); inactive = mostly above about 56%.

In the experiment the test system is Wild type. As to the kind of experiment: growth inhibition of S. aureus wild type versus tarO mutant, primary screen, teichoic acid synthesis inhibitors, RN4220, OD600 (AID 463173). Particulars: S. aureus RN4220 wild type/DeltatarO growth, OD600, 18 h, active compounds read low, screened at 18.75 µg/mL (by protocol).
Take `COc1ccc(CNC(=O)c2cccc(N3CCCS3(=O)=O)c2)cc1OC`: the survival is 63% (inactive).

Regarding `NC(=O)CSc1nnc(CNc2ccc(Cl)cc2)n1Cc1ccccc1`, the survival was 125% (inactive).

With `Cc1ccc(Cl)cc1N1CCN(C(=O)c2cc3ccc4cccnc4c3[nH]2)CC1`, the survival was 129% (inactive).

Consider `Cc1ccc(-c2cn3c(n2)sc2cc(C(=O)NCCCN4CCCCCC4)ccc23)cc1`, for which the survival was -1% (active).

With `COc1ccccc1-c1nnc(SCC(=O)OC(C)C)n1-c1ccccc1`, the survival was 115% (inactive).

For the molecule `Cc1c(C(=O)N2CCC(C)CC2)c(S(=O)(=O)NCc2ccc(Br)cc2)c(C)n1C`, the survival was 80% (inactive).

Take `Cc1cccc(Cn2c(Cc3ccccc3)nc3ccccc32)c1`: the survival was 29% (active).

With `CCOc1ccc(S(=O)(=O)Nc2ccc3oc4c(c3c2)CC(C)CC4)cc1` (stereo not drawn), the survival was 60% (inactive).

Regarding `Cc1ccc(N2CCN(C(=O)c3cn(C)c4ccc(S(=O)(=O)N5CCC(C)CC5)cc4c3=O)CC2C)cc1` (stereo not drawn), the survival is 126% (inactive).

As for `O=c1c2cc3c(cc2n(Cc2ccccc2)c(=O)n1Cc1nc(-c2ccccc2)no1)OCO3`, the survival was 112% (inactive).

Turning to `Cc1cc(C)cc(N2C(=O)N(CC(=O)c3ccc(Br)cc3)c3ccccc3S2(=O)=O)c1`, the survival was 84% (inactive).

As to `CCOC(=O)c1c(SCC(=O)Nc2nc3ccccc3s2)nc(=O)[nH]c1C`, the survival was 1% (active).

For the molecule `CN1CCc2nc3sc(C(=O)c4ccc5c(c4)OCO5)c(N)c3cc2C1`, the survival was 116% (inactive).

As to `O=C(Nc1nnc(S(=O)(=O)N2CCCc3ccccc32)s1)c1ccc(Cl)cc1`, the survival is 19% (inactive).

For the molecule `Cc1cccc(NC(=O)N2CCN(C(=O)c3nsc4ccccc34)CC2)c1C`, the survival is 72% (inactive).

As for `CCOC(=O)c1cc(-c2ccccc2)n(-c2cccc(C(=O)Nc3cc(OC)cc(OC)c3)c2)c1C`, the survival was 88% (inactive).

As to `CCN1CCN(c2cc(C)c3cc(NC(=O)c4ccc(OC)c(OC)c4)ccc3n2)CC1`, the survival is 65% (inactive).

Take `Cc1ccc(CNC(=O)CN2C(=O)C3CCCCN3c3ccc(C(=O)N4CCCC4)cc32)cc1` (stereo not drawn): the survival is 81% (inactive).

For the molecule `CC(C)Nc1nc(NC(C)C)nc(N(C)C)n1`, the survival was 115% (inactive).

As to `CCCN1C(=O)C(O)(CC(=O)c2ccc(C(C)C)cc2)c2ccccc21` (stereo not drawn), the survival was 129% (inactive).

`COc1ccc(Nc2nnc(-c3ccc(C)c(S(=O)(=O)NCCO)c3)c3ccccc23)cc1C(N)=O`: the survival is 70% (inactive).

`Cc1cc2c(cc1S(=O)(=O)N(C)CC(=O)Nc1ccc(C#N)cc1)OCC(=O)N2`: the survival was 64% (inactive).

On to `Cc1ccc(NC(=O)N2CCc3c([nH]c4ccccc34)C2c2ccccc2F)c(Cl)c1` (stereo not drawn), for which the survival is 82% (inactive).

For `Cc1cc(S(=O)(=O)Nc2cc3c(cc2N2CCOCC2)n(C)c(=O)n3C)ccc1F`, the survival is 82% (inactive).

For the molecule `CN(C)c1ccc(C(CNS(=O)(=O)c2ccc(F)cc2)N2CCCC2)cc1` (stereo not drawn), the survival is 124% (inactive).

Take `CCCCn1c(SCC(=O)c2ccccc2)nc2sc3c(c2c1=O)CCCC3`: the survival is 62% (inactive).

As for `COc1ccccc1N1CCN(c2cc(C)nc3nc(-c4ccc(Cl)cc4)nn23)CC1`, the survival is 78% (inactive).

Turning to `CCOC(=O)c1ccccc1NC(=O)c1cc2ccc3cccnc3c2[nH]1`, the survival was 121% (inactive).

On to `COc1ccccc1NC(=O)c1sc2cccc(Cl)c2c1Cl`, for which the survival is 71% (inactive).

For `COc1cccc(-c2nc(CS(=O)(=O)CC(=O)NCc3cccc(Cl)c3)c(C)o2)c1`, the survival is 82% (inactive).

Consider `Cc1c(C(=O)OCc2ccccc2)[nH]c2c1C(=O)CC(c1ccc(Cl)cc1)C2` (stereo not drawn), for which the survival was 99% (inactive).

Consider `CCOC(=O)c1cc(-c2ccccc2)n(CCC(=O)NCCc2ccc(C)cc2)c1C`, for which the survival is 73% (inactive).

Consider `CCCCCn1c(CNC(=O)c2ccc(F)cc2)nc2ccccc21`, for which the survival is 90% (inactive).

With `O=C(CCCn1c(=O)[nH]c2ccc(Br)cc2c1=O)N1CCN(c2cccc(Cl)c2)CC1`, the survival is 6% (active).

Take `CC(C)(C)CC(=O)NCC(c1ccc2c(c1)OCO2)N1CCOCC1` (stereo not drawn): the survival is 73% (inactive).

In the case of `COc1ccc(C(=O)Nc2ccccc2-c2nc(-c3ccc(OC)cc3)no2)cc1`, the survival was 89% (inactive).

In the case of `CCOc1ccc(CCNC(=O)CSCc2nc(-c3cccc(C)c3)oc2C)cc1OCC`, the survival was 80% (inactive).

On to `CCc1ccccc1NC(=O)Cn1nnc(C(=O)Nc2ccc(OC)c(OC)c2)c1N`, for which the survival is 76% (inactive).

Consider `CCSc1oc(-c2ccco2)nc1S(=O)(=O)c1ccc(Br)cc1`, for which the survival is 65% (inactive).

Take `COc1cccc(Nc2sc(C(=O)c3ccc(F)cc3)c(N)c2C(=O)NCc2ccc(C)cc2)c1`: the survival was 63% (inactive).

Take `COc1ccccc1-c1cc(C(=O)N2CCN(c3ccccc3)CC2)no1`: the survival was -10% (active).

Consider `CCCCCn1c(CCNC(=O)c2cccc(C)c2)nc2ccccc21`, for which the survival is 2% (active).

With `CCc1cccc2c(-c3ccccc3)nc(SCC(=O)Nc3ccc(OC)cc3)nc12`, the survival is 98% (inactive).

Turning to `CCSc1nc2ccccc2c(OCc2ccccc2Cl)c1C(=O)OC`, the survival was 75% (inactive).

`CN(c1ccccc1)S(=O)(=O)c1ccc(NC(=O)c2nc(S(C)(=O)=O)ncc2Cl)cc1`: the survival was 2% (active).

Turning to `O=S(=O)(NCCc1cn2ccsc2n1)c1ccc(Cl)cc1`, the survival is 129% (inactive).

For the molecule `Cc1ccc(Cn2c(=N)n(CC(=O)c3ccccc3)c3ccccc32)cc1`, the survival was 107% (inactive).

Regarding `Cc1ccc(C2CCN(C(=O)Nc3ccc(Cl)c(Cl)c3)C2)cc1` (stereo not drawn), the survival was -3% (active).

In the case of `COc1cccc(CN2C(=O)c3ccccc3Sc3ccc(C(=O)OCc4ccco4)cc32)c1`, the survival is 72% (inactive).

On to `Cc1ccc2nc(COc3ccccc3NC(=O)c3ccc(F)cc3)cc(=O)n2c1`, for which the survival is -3% (active).

Regarding `COc1ccc(CNCCC(c2ccccc2)c2ccc3c(c2)OCO3)cc1` (stereo not drawn), the survival was 3% (active).

For the molecule `Cc1ccc(CNC(=O)c2ccc(CSCc3ccc(Cl)cc3)o2)cc1`, the survival is 85% (inactive).

On to `CCCN1Cc2cccc(C(=O)Nc3ccc(C(C)=O)cc3)c2C1=O`, for which the survival is 89% (inactive).

For `CCN(CCCNC(=O)CSc1cc(=O)n(C)c2ccccc12)c1ccccc1`, the survival was 77% (inactive).

For `CCOc1ccc(CNC(=O)c2[nH]c3ccccc3c2Sc2ccc(C)cc2)cc1`, the survival is 120% (inactive).

On to `CCc1ccc(S(=O)(=O)c2nnn3c2nc(N(CC)Cc2ccccc2)c2cc(Cl)ccc23)cc1`, for which the survival was 92% (inactive).

`Cc1ccc(-c2noc(CN(C(=O)COc3cc(C)cc(C)c3C)C(C)C)n2)cc1`: the survival was 1% (active).

In the case of `Cc1c2cnn(-c3ccccc3)c(=O)c2c(C)n1C(C)C(=O)Nc1ccccc1C(F)(F)F` (stereo not drawn), the survival is 81% (inactive).

In the case of `COc1cc(OC)c(C2Nc3c(C)cccc3-c3cc(C)nn32)cc1OC` (stereo not drawn), the survival is 142% (inactive).

Turning to `Cc1cc(C)cc(NC(=O)CN2C(=O)CSc3ccc(S(=O)(=O)N4CCCC4)cc32)c1`, the survival is 88% (inactive).

For `COc1cc(CNCCSc2nnnn2C)cc(Cl)c1OCc1ccccc1`, the survival was 59% (inactive).

In the case of `COc1ccc(Cl)cc1NC(=O)C1CCN(c2nnc(C)c3c(C)n(-c4ccccc4)nc23)CC1`, the survival was 66% (inactive).

In the case of `COc1ccc(OC)c(C2Nc3c(C)cc(C)cc3-c3cc(C)nn32)c1` (stereo not drawn), the survival was -14% (active).
